Source: PubChem BioAssay AID1347426 (Functional Genomics Laboratory (NCATS/FGL), 2020)
Screen size: about 31,000 sequences; about 1,400 (4.5%) were called active. This is one part of a sample in which actives are shown more often than they occur. Values without a mark were called inactive.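 How the source made its calls: active means median seed-adjusted z-score above 1 or below -1; inactive means the rest.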

Experiment: Novel Modifiers of Survival Motor Neuron (SMN) Protein: Gene Identification via Genome-wide siRNA Screen;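 further: luminescence tracks full-length SMN protein made from the SMN2 reporter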
Conditions: HEK293T SMN2-luciferase reporter, siRNA knockdown, 72 h; actives lie on both sides
Method in brief: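 Each of three siRNAs per gene is reverse-transfected (1 pmol) into reporter HEK293T cells whose luciferase output tracks SMN protein level. After 72 h culture, ONE-Glo luminescence is control-normalized, log10-transformed and MAD-standardized; Common Seed Analysis deprioritizes seed-driven hits.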

With GUACCCUGGAGGAAAGCGATT against GNRH2 the median seed-adjusted z-score was 1.13 (active).
In the case of GGAGCUCAUUUGACAUGUATT against KIR2DL5B, the median seed-adjusted z-score is reported as 1.72 (active).
With AGUGGUCCCUUCACAGGAATT against GNRH2 the median seed-adjusted z-score was 1.13 (active).
With CACGAGCUAAAGUAAAAUATT against EGLN1 the median seed-adjusted z-score was 2.05 (active).
With GGACGAGCCUCAUGAAUGATT against SEC11B the median seed-adjusted z-score was 1.04 (active).
In the case of CUACAUCAAGAAGACAUAUTT against ABHD2, the median seed-adjusted z-score is reported as -1.21 (active).
With GCACCAUUCUAACAAUGGATT against NANS the median seed-adjusted z-score was -1.54 (active).
With CAAUGUUAGGAGUCAGUCATT against ACTL6A the median seed-adjusted z-score was 1.11 (active).
With CCUGCCCAAUGUGACCUUUTT against MRC2 the median seed-adjusted z-score was -1.34 (active).
In the case of GUAUGUCAAGGAGAACGGATT against CTSL2, the median seed-adjusted z-score is reported as -1.04 (active).
For CAAGGAGCAGGGAUAUGAATT against ADAP2, the median seed-adjusted z-score was -1.1 (active).
In the case of CACCUGAAGUAAAUCGGAUTT against SF3B14, the median seed-adjusted z-score is reported as -1.26 (active).
With CGUGGGCUCUAUCUACUAUTT against PUF60 the median seed-adjusted z-score was 2.26 (active).
For UAAUCAAGCUGAAAACAGATT against TRYX3, the median seed-adjusted z-score was 2.3 (active).
For GAUGCUGGUUGGUUCGAUATT against MFSD4, the median seed-adjusted z-score was -1.89 (active).
In the case of GCUGAAAUCAAAAAGCGGATT against RAB1B, the median seed-adjusted z-score is reported as 1.55 (active).
For GUGAGACAGUUGACCGAGATT against SLC26A2, the median seed-adjusted z-score was -1.25 (active).
With CAUUCAAAUUUACCCUGUATT against POLR2H the median seed-adjusted z-score was -2.74 (active).
For CAACUACAACUGUGAGAUUTT against SF3A3, the median seed-adjusted z-score was -2.1 (active).

First: AGAGGAUCCUGAACUCCAATT against MYO19
Second: AUCAAGUCUUCUUACAAGATT against VDAC2
The median seed-adjusted z-score of the first is lower: 0.0987 for the first, 0.648 for the second.

Going from GAAUGAGGCAUAUCAAGCATT against TUBD1 to GGAAAUCCUUCAUAUACAATT against ZNF549, the median seed-adjusted z-score rises from -0.00491 to 0.0114.

Going from GAUUCCGUCUAAUCCUAGATT against C5 to ACAAUGAAGUUCUCCCUGATT against PCGF1, the median seed-adjusted z-score rises from 0.153 to 0.508.

Going from CCUCAUUUGUCUACACCAUTT against RAD51L1 to GGUAUGAGGUUGACUCAUUTT against IFNAR1, the median seed-adjusted z-score rises from 0 to 0.0327.

Compared with GGAGACCUGCGAUUACUUUTT against BARX2, GCGACUGUCUCGACAGAUATT against HTT is lower in median seed-adjusted z-score: -0.206 for the first, -0.234 for the second.

Going from GGAUAGCUAAAGAAAUUCATT against IMPA1 to CCACACUGGUGAUAGACCATT against ZNF384, the median seed-adjusted z-score rises from -0.295 to -0.132.

First: UGAAAGGACUUGUCUGAAATT against CHST6
Second: GGGUGUCUGCGAUUAUCUUTT against WDFY1
The median seed-adjusted z-score of the first is lower: 0.372 for the first, 0.979 for the second.

Compared with GGUUGGUGAUGUCAAGUAUTT against CDKL2, AGCCUUUAGUGUCCGUUCATT against ZNF347 is higher in median seed-adjusted z-score: -0.293 for the first, 0 for the second.

Compared with GGGACUAGCUCUUCGCAUATT against PTGER3, GACUCUGAAUGCUUGCUGUTT against MMS19 is higher in median seed-adjusted z-score: -0.321 for the first, 0.0142 for the second.

Compared with CCAUCUAUGAGGCGGGAAATT against MFI2, GAAUCUUGCCCGUCUAUAATT against RSC1A1 is higher in median seed-adjusted z-score: 0.365 for the first, 0.438 for the second.

Going from CACCAUCUCCGGGAACAGATT against FUT1 to GCAUGGGUUUUAUUAUAUATT against CCL11, the median seed-adjusted z-score falls from 0.000845 to -0.221.

Compared with CAUCAUUACUGUUGAGGGATT against CSRP2BP, GAGAAACCUUUAUUCGAUATT against GLULD1 is higher in median seed-adjusted z-score: -0.526 for the first, -0.332 for the second.

Compared with CCAUCGACAUUGAAACCUUTT against PITPNM2, GCAAUGCGUUCUUUCUAAATT against SIGLEC11 is lower in median seed-adjusted z-score: 0.275 for the first, -0.395 for the second.

First: CAAAGAGAUUUGUACAGAUTT against ZNF140
Second: CAGUGUCCAUGUACCUCUUTT against SLC37A4
The median seed-adjusted z-score of the first is higher: 0.587 for the first, -0.00202 for the second.

Compared with GCAUUUAGGUACCAGCUCATT against SLC39A2, CCAGGGAUAUGAUUGACAATT against SERPINE2 is lower in median seed-adjusted z-score: 0.0602 for the first, 0.0144 for the second.

Going from GCAGUACACGAGAAAGUCATT against 1-Sep to CUCUCUCUCUACGAACAUUTT against TCF7, the median seed-adjusted z-score falls from 0.0103 to -0.338.

Compared with CGACCCAGACAAUAGACUATT against CCNT1, GGUAUGGAUUGAUGCCGCATT against SLC6A2 is higher in median seed-adjusted z-score: -0.72 for the first, 0 for the second.

Compared with CCAACAAGCUGUCUCCCUATT against CENPB, GUACAAGAGAUAAUGCAAATT against TFPI is lower in median seed-adjusted z-score: 0.292 for the first, -0.0076 for the second.

First: CUAUCAUAGUGACAAGCGATT against GJA5
Second: AAGUACAUAUAACCACUUATT against RAB14
The median seed-adjusted z-score of the first is higher: 0.707 for the first, -0.0567 for the second.

First: CAGUGACCCGGAUCCUCUATT against RHCG
Second: CCUGGACGAGUUUAUAAUATT against AP1S3
The median seed-adjusted z-score of the first is higher: 0.375 for the first, 0.153 for the second.

Compared with GCCGUAUAAGUGUCAAGCATT against ZNF57, AGGGCUUGUUUGACAACUUTT against CHTF18 is higher in median seed-adjusted z-score: 0 for the first, 0.371 for the second.

Going from GCUGAUACCUUCUACCGUATT against GDPD2 to ACCGCACGAUGUUCAACUUTT against DNAJC30, the median seed-adjusted z-score rises from -0.0868 to 0.329.

Going from CAGACAUGAAGUAUAAGAATT against TCEA2 to CAAAUCCUAUAGUAUAACATT against RPS6KC1, the median seed-adjusted z-score falls from 0.552 to 0.344.

Compared with AGAUUAAGAUGUUCUACGATT against ADI1, GCCCAUUGACUAUUACUUUTT against AR is lower in median seed-adjusted z-score: 0.0593 for the first, -0.559 for the second.

Going from GAUGGAAGAUGGAACGGUUTT against CDC42BPA to CAUUAUCACUGGUGCACUUTT against CHN1, the median seed-adjusted z-score falls from 0.257 to 2.1e-05.

First: GGAAUAACAGUUGUAGGAATT against TMTC3
Second: GAGAGCAACUUAAAGACGATT against ST18
The median seed-adjusted z-score of the first is higher: 0.266 for the first, 0.0762 for the second.

First: UGCUCUACAUCAACCCUGATT against FSHR
Second: GAAGAGCCGUAUGAUCGAATT against ZNF432
The median seed-adjusted z-score of the first is lower: -0.462 for the first, -0.124 for the second.

First: GAGAGAUUGUGAUUGGAGATT against BHMT
Second: GGAUCCUAUUGAGAGGCUATT against HS2ST1
The median seed-adjusted z-score of the first is lower: 0 for the first, 0.421 for the second.

Compared with GCACCAAGCAUUAUGAAAATT against SDCBP, AGACAGUGUGGGUCCUGGATT against CD300E is higher in median seed-adjusted z-score: 0.0325 for the first, 0.337 for the second.

First: GGCAGUUAAUGGAACAAUUTT against MTMR7
Second: GAUAGAUCGUUUUAAGAGATT against MST4
The median seed-adjusted z-score of the first is lower: -0.207 for the first, 0.343 for the second.

Compared with CGACAACAUAUGUUCCGGATT against TNFRSF11B, AAUUCGAGCUGGUGCCAUCTT against MYCL1 is lower in median seed-adjusted z-score: 0.582 for the first, 0.0658 for the second.

First: ACCUCUACGUGGUCAGCUATT against DPP9
Second: CCAAACGAUUUAUACCUAATT against IPMK
The median seed-adjusted z-score of the first is lower: -0.224 for the first, -0.00138 for the second.

First: GAACAACCUGGAGAAAUAUTT against ENDOG
Second: GGAGAGACAUCGUCAGCUATT against AGXT
The median seed-adjusted z-score of the first is lower: -0.336 for the first, 0.017 for the second.

GAGUUUCGCCUGCUACAGATT against CELSR3 and GGAUGAUUCGGAAGGUGAATT against ZNF467 are the same in median seed-adjusted z-score: 0 for the first, 0 for the second.

Going from GGGCCGUGCUGAUUGAGAATT against GPX2 to GGAGAAGAAUGAGCAACUUTT against ADAM19, the median seed-adjusted z-score rises from -0.21 to 0.0996.

Compared with GGGCUUUGAUAGGAAUGCATT against UBE2K, CGCAGUAUGUGGACUAUGATT against NID2 is lower in median seed-adjusted z-score: 0.497 for the first, 0.283 for the second.

Compared with GGAAUGUGGUAACAGGAGATT against GMPR2, CCUACUCUGUUGUUCGAAATT against C3 is lower in median seed-adjusted z-score: 0.232 for the first, 0.0281 for the second.

Going from GCGGGAGAAGCUUACCUUUTT against DPP3 to GGAAAUAUGCGGCUACGGATT against NADSYN1, the median seed-adjusted z-score rises from -0.261 to 0.217.

Going from CGGGUACUGCUACACCUUUTT against SLC22A8 to GGACCUUGUUAACAGUGGATT against APOBEC1, the median seed-adjusted z-score falls from 0.175 to -0.323.

Compared with CCCUGUACGUGUACAUCAUTT against MPG, GAGGCAGUCUUAAAAUGGATT against RAB32 is lower in median seed-adjusted z-score: -0.0888 for the first, -0.112 for the second.

Going from CUUCAAGAAUAAGUACGAATT against KRT7 to GUGUGAUUCUUGGAGCAAATT against PLD2, the median seed-adjusted z-score falls from 0 to -0.743.

Going from GAAAUACUGCGGUAUAAAATT against SYTL2 to GCCCAUAGAGGGUUCAGAATT against CCNT1, the median seed-adjusted z-score falls from 0.211 to -0.72.

First: GAGAUGAACCGGAACAUCATT against LOC650864
Second: GAACCAUGGAUGGUGAUAATT against ZNF287
The median seed-adjusted z-score of the first is higher: 0.214 for the first, 0.0213 for the second.

Compared with GCUCCACAGCAUAUGCUCATT against NFIL3, GAACUGUGAAUUAGAUGUATT against F9 is lower in median seed-adjusted z-score: 0.4 for the first, 0.332 for the second.

Sequence GGAACACGCUGACAGGACATT against FZR1 has a median seed-adjusted z-score of 0.729.
